Screens (PubChem BioAssay)
Hits are enriched below; roughly 2.8% of the tested compounds scored in any of these assays.
IDE inh – human IDE inhibitors in live cells, primary screen, fluorescence polarization, HEK cells, FAbetaB substrate; FAbetaB cleavage; 320,000 tested, 0.41% active; inhibition, % at 5.59 µM;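 active means percent inhibition above the average of all tested compounds plus 3 SD, set per screening campaign, cut at about 16% in these data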;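 further: IDE supplied by intact live HEK cells; FP after avidin binding of uncleaved biotin substrate so inhibition keeps polarization high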
Target sequence (P14735 whole entry, looked up): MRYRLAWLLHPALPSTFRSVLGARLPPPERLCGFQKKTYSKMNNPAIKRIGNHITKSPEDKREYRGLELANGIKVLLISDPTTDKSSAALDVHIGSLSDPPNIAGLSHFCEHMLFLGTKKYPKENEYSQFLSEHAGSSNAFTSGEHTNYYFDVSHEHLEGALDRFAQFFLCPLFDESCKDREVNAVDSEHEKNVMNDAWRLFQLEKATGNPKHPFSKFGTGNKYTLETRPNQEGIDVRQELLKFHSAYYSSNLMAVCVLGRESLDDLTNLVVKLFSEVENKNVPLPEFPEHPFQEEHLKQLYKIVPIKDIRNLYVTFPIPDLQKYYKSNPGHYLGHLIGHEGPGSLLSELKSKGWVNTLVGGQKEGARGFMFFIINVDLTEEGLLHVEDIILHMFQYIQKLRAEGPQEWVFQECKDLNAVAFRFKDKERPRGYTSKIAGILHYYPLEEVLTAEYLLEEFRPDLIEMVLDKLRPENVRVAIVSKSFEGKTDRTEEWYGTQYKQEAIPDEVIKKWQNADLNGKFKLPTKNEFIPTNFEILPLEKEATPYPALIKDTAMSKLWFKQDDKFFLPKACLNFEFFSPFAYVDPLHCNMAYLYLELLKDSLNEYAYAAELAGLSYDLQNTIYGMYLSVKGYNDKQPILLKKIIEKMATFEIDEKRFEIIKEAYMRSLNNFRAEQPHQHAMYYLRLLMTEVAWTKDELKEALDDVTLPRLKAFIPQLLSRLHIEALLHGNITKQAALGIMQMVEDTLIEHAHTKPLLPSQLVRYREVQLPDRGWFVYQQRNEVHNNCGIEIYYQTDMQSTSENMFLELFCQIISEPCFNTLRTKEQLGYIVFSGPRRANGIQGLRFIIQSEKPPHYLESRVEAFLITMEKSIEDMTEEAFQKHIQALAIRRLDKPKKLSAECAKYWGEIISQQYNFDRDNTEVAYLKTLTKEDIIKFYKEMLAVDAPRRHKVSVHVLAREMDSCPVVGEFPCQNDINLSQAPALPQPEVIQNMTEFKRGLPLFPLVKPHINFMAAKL
IDE act – human IDE activators in live cells, primary screen, fluorescence polarization, HEK cells, FAbeta-B substrate | Insulin-degrading enzyme (Homo sapiens), P14735 | FAbeta-B cleavage; 0% vehicle, 100% cell-free pure enzyme wells | activation, % at 5.96 µM | 340,000 tested, 0.073% active | AID 493087, 2011;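 active means activation above the mean of all tested compounds plus 3 SD, set per screening campaign, cut at about 17% in these data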
SKKanGAS inh – S. pyogenes SKKanGAS growth inhibitors in kanamycin, primary screen, streptokinase expression inhibitor project, SKKanGAS strain, BacTiter-Glo luminescence | inhibition, % at 7.5 µM | AID 1662, 2009 | 300,000 tested, 1.3% active | 6 h;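 active means mean replicate score, as percent of positive control median, at least 50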;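 further: strain carries kanamycin resistance gene driven by streptokinase promoter and grows in 40 µg/ml kanamycin; loss of luminescence reflects streptokinase promoter inhibition or plain growth inhibition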
PP5 inh – PP5 phosphatase inhibitors, primary screen, biochemical, fluorescence; 320,000 tested, 0.18% active; purified PP5c, OMFP substrate fluorescence; AID 1987, 2009; Serine/threonine-protein phosphatase 5 (Homo sapiens), P53041; inhibition, % at 6.7 µM;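 active means inhibition above the campaign's mean inhibition across all tested compounds plus 3 SD, cut at about 9.5% in these data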
Exocytosis inh – LAMP-1 surface exposure blockers, TALL-104 cells – cell-based, flow cytometry, MLPCN library, primary screen | TALL-104 LAMP-1 surface exposure; cells stimulated with thapsigargin and PMA | inhibition, % at 10 µM | 360,000 tested, 0.66% active;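 active means inhibition above about 55%, limit read from the data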
PP1 counter – PP1-alpha phosphatase inhibitors, primary screen, counter-screen for PP5 inhibitor project, biochemical, fluorescence, OMFP substrate, single point | Serine/threonine-protein phosphatase PP1-alpha catalytic subunit (Homo sapiens), P62136 | purified PP1alpha | inhibition, % at 6.7 µM | 320,000 tested, 0.9% active | AID 2235, 2010;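 active means inhibition above the mean inhibition of all tested compounds plus 3 SD, computed separately for each screening campaign, cut at about 15% in these data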
Each line names hits and unclear results; the compound was inactive in the other large screens; ! = a repeat was not active.

CCc1nc2ccc(C(=O)NCc3ccc4c(c3)OCO4)cn2c1N(C)C(=O)Cc1ccccc1	none (no result: IDE inh, IDE act, SKKanGAS inh, PP5 inh, PP1 counter)
COc1cccc(NC(=O)C2CCN(c3cnccn3)CC2)c1	none
CCOC(=O)c1c(N)sc(C(O)(C(F)(F)F)C(F)(F)F)c1-c1ccc(Cl)cc1	SKKanGAS inh 76
COCC(=O)N(Cc1cc2cc(C)ccc2[nH]c1=O)c1ccccc1	none
O=C(Nc1cc(Cl)cc(Cl)c1)N1CCCC1	SKKanGAS inh 59
CC(C)CN(C(=O)COc1ccc(-c2nnco2)cc1)C1CCS(=O)(=O)C1 (centres undefined)	SKKanGAS inh 61
Cc1cc(-c2ccccc2)nc(N/N=C/c2ccccc2)n1	none
N=C1SCC(=O)N1c1ncc(Cc2ccc(F)cc2)s1	SKKanGAS inh 73.7
Oc1ccc(CN2CCc3ccccc3C2)c2cccnc12	SKKanGAS inh 83, PP1 counter 15
Cc1sc2nc(-c3ccccn3)[nH]c(=O)c2c1-c1ccccc1	SKKanGAS inh 80
O=C(NCc1nc2ccccc2[nH]1)C1=C[C@@H](c2ccccc2)C[C@@H](OCc2ccc(CO)cc2)O1	Exocytosis inh 71
CC(C)c1ccc(-c2csc3nc[nH]c(=O)c23)cc1	none
CCOC(=O)C1=C(O)C(=O)N(Cc2cccnc2)C1c1ccc(OC)cc1 (centres undefined)	none (no result: IDE act)
COc1cc(OC)cc(C(=O)N[C@H](C(=O)Nc2nc3ccc(S(C)(=O)=O)cc3s2)C(C)C)c1	none
CCN1CCN(Cc2ccc(NC(=O)c3cc(NC(=O)c4cc(C)on4)cc(OC)c3)cc2C(F)(F)F)CC1	none
O=C(CCC1CCCCC1)Nc1nncs1	none
COc1ccc(-n2c(=S)[nH]c3cc(C(=O)N4CCN(c5ccccc5)CC4)ccc3c2=O)c(OC)c1	none
Oc1ccc2c(c1)OCC1(O)Cc3cc(O)c(O)cc3C21 (centres undefined)	IDE act 34 (no result: IDE inh, SKKanGAS inh, PP5 inh, PP1 counter)
CC1(C)CC2CC(C)(CN2C(=O)Cc2ccccc2)C1 (centres undefined)	none
CCC(Oc1ccccc1)C(=O)NC1C(=O)N2C1SC(C)(C)C2C(=O)O (centres undefined)	SKKanGAS inh 111
COc1ccc(-c2cc(C(=O)N3CCN(C(c4ccccc4)c4ccccc4)CC3)no2)cc1	none
Cc1ccc2nc(-c3ccc(NS(=O)(=O)c4ccc(F)c(F)c4)cc3)sc2c1	SKKanGAS inh 76
O=C(O)C1CCCN1c1nc(-c2ccc(Cl)c(Cl)c2)cc(C(F)(F)F)n1 (centres undefined)	none (no result: SKKanGAS inh)
O=C(Nc1ccccc1)C(=O)Nc1ccc2c(c1)N(C(=O)C1CC1)CCC2	SKKanGAS inh 55
Cc1csc2nc(CSc3nc4ccccc4o3)c(Br)n12	SKKanGAS inh 60.1
O=C(c1ccc2c(=O)n(Cc3ccc4c(c3)OCO4)c(=S)[nH]c2c1)N1CCCCC1	none
COc1ccc(OC(=O)N2C/C(=C/c3ccccc3)C(=O)/C(=C\c3ccccc3)C2)cc1	Exocytosis inh 61.6 (no result: IDE inh, SKKanGAS inh, PP5 inh, PP1 counter)
CC1(C)S[C@@H]2[C@H](NC(=O)C(NC(=O)N3CCNC3=O)c3ccccc3)C(=O)N2[C@H]1C(=O)O (some centres undefined)	SKKanGAS inh 114
C/C(Cl)=C\Cn1c(O)c(N=NC(N)=S)c2cc(Br)ccc21	SKKanGAS inh 80.1
Cc1ccc(C(=O)NN2CC(O)=C(c3nc(-c4cccc([N+](=O)[O-])c4)cs3)C2=N)cc1	PP1 counter 17.4
COCCn1c(Cc2ccccc2)nnc1SCC(=O)N1CCCC1=O	none (no result: SKKanGAS inh)
O=C(N/N=C\C=C\c1ccc([N+](=O)[O-])o1)c1cccs1	SKKanGAS inh 91.2 (no result: IDE inh, PP5 inh, PP1 counter)
O=C(C1=C(O)C(=O)N(CCCn2ccnc2)C1c1cccc(Br)c1)c1ccco1 (centres undefined)	PP1 counter 47
Cc1cc(C)c(C)c(S(=O)(=O)N2CCC(C(=O)NNC(=O)c3ccccc3O)CC2)c1C	SKKanGAS inh 60.8
Cc1ccccc1NC(=S)N1CCN(c2ccccc2Cl)CC1	none
CC(=O)NC(c1ccco1)c1cc(Cl)c2ccc(Cl)nc2c1O (centres undefined)	none (no result: SKKanGAS inh)
COc1ccc2sc(N(CCN(C)C)C(=O)c3cc(Cl)sc3Cl)nc2c1	none
COc1cc(/C=C2\S/C(=N/S(=O)(=O)c3ccccc3)NC2=O)c([N+](=O)[O-])cc1OC	SKKanGAS inh 68.1
CN(C)/C=C(\C=O)c1ccc(Cl)cc1Cl	none
COc1ccc(OC)c2[nH]c(C(=O)N/N=C/c3ccccc3O)cc12	SKKanGAS inh 113.5
O=C(CCCN1C(=O)/C(=C/c2ccccc2Cl)SC1=S)Nc1cccnc1	PP1 counter 17
COc1ccc(CN(C)C(c2ccccc2)c2nnnn2-c2ccccc2C)c(OC)c1C (centres undefined)	none
CC1(C)S[C@@H]2[C@H](NC(=O)Cc3ccccc3)C(=O)N2[C@H]1C(=O)O	SKKanGAS inh 100!
CC(=O)Nc1ccc(OCC(=O)N(CC(C)C)C2CCS(=O)(=O)C2)cc1 (centres undefined)	none
COC(=O)[C@@]12C[C@@H](CC(=O)NCCC(C)C)C(=O)N(Cc3cccc4ccccc34)C1=CCC(C)(C)C2	none (no result: IDE inh, IDE act, SKKanGAS inh, PP5 inh, PP1 counter)
CCCCCn1c(N2CCC(Cc3ccccc3)CC2)nc2c1c(=O)[nH]c(=O)n2C	SKKanGAS inh 92.9, PP1 counter 16.4
COC(=O)Cn1c(=NC(=O)c2sc3ccccc3c2Cl)sc2cc(S(N)(=O)=O)ccc21	IDE inh 20, PP1 counter 26
Clc1cccc(Cc2c(-c3cccc(Cl)c3)nc3c4ccccc4ccn23)c1	none (no result: IDE inh, IDE act, SKKanGAS inh, PP5 inh, PP1 counter)
COc1ccc(/C=C2\SC(=S)N(CC(=O)NC3C=CS(=O)(=O)C3)C2=O)cc1 (centres undefined)	PP1 counter 16
COc1cc(C(=O)N/N=C/c2ccc3c(c2)c2ccccc2n3C)ccc1O	SKKanGAS inh 50.8 (no result: IDE inh, PP5 inh, PP1 counter)
Cc1cccc(NC(=O)c2sc(Cl)nc2-c2ccccc2)c1	SKKanGAS inh 67.4
C[C@]12CC[C@@H]3c4ccc(OS(=O)(=O)O)cc4CC[C@H]3[C@@H]1CCC2=O	none
Fc1ccc(CSc2nc3ccccc3[nH]2)c2ccccc12	SKKanGAS inh 50
CCCn1c(N)c(C(=O)CSc2nnc(-c3ccoc3C)n2C)c(=O)n(C)c1=O	none (no result: SKKanGAS inh)
NC(=S)N=Nc1c(O)n(Cc2ccc(Br)cc2)c2ccccc12	SKKanGAS inh 61.3
Cc1cccc(NC(=O)COC(=O)CCc2c[nH]c3ccccc23)c1	none (no result: SKKanGAS inh)
NC(=O)c1cc[n+](CC(=O)NC(=O)Nc2ccccc2)cc1	none (no result: SKKanGAS inh)
